# Six1-Eya2 blk: Six1/Eya2 interaction inhibition; AID 651725; Q15475+O00167; AlphaScreen GST-Six1/His-Eya2 binding, biochemical; hits give low values; activity change, % (concentration not given with the values); 0.56% of 360,000 active; in the data active = activity change below about -65%; inconclusive = mostly about -30% to -63%
#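 Compounds are tested against tagged Six1 and Eya2 proteins bridged by glutathione donor and nickel acceptor beads; after a one-hour incubation at 37 °C without light, AlphaScreen emission is recorded.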
# BAZ2B block: inhibitors of human BAZ2B bromodomain. AlphaScreen BAZ2B-H3K14Ac peptide displacement. Potency, µM (doses to about 114 µM), usual class: inhibitors. 4.4% of 360,000 active; note: nearly all actives have a fitted effect of over 60% in size
#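 AlphaScreen displacement: compounds (up to 110uM) incubated 30 min at room temperature with a preformed 50 nM BAZ2B/50 nM biotinylated H3K14Ac peptide complex in PBS pH 7.4 with Tween-20. Donor and acceptor beads at 10 ug/mL final added, 20 min light-protected before reading.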
# JMJD2A Tudor inh: JMJD2A Tudor domain (human) inhibition. AID 504339. Potency, µM (highest dose often 114 µM), actives largely listed as inhibitors. O75164. AlphaScreen JMJD2A-Tudor / H3K4me3 peptide binding. 4.4% of 390,000 active; note: nearly all actives have a fitted effect of over 50% in size
# HP1b chromo inh: inhibitors of HP1-beta chromodomain binding to methylated histone tails; AlphaScreen HP1-beta / biotin-H3K9me3 peptide binding; Potency, µM (doses to about 114 µM), actives largely listed as inhibitors; 0.56% of 390,000 active; note: nearly all actives have a fitted effect of over 70% in size
# Target sequence (P83916 whole entry, looked up): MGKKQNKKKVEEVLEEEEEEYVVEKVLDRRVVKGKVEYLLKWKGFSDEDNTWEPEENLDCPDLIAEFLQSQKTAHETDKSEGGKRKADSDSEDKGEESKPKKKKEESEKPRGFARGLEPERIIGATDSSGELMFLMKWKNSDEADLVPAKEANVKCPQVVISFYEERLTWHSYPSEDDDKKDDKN
#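 HP1-beta protein (50 nM final) preincubated 30 min at room temperature with biotinylated H3(1-18)K9me3 peptide (50 nM) in PBS pH 7.4, 0.01% Tween-20, then compound added for 30 min. AlphaScreen streptavidin donor/nickel chelate acceptor beads (10 ug/mL final), 30 min dark, luminescence read.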
# G9a inh: blocks human histone lysine methyltransferase G9a. Q96KQ7. G9a H3K9 monomethylation, AlphaScreen, 2 h. Potency, µM (series often up to 102 µM), most hits filed as inhibitors. 8.8% of 350,000 active. AID 504332; note: nearly all actives have a fitted effect of over 75% in size
# Target sequence (Q96KQ7 913-1193 limits assumed): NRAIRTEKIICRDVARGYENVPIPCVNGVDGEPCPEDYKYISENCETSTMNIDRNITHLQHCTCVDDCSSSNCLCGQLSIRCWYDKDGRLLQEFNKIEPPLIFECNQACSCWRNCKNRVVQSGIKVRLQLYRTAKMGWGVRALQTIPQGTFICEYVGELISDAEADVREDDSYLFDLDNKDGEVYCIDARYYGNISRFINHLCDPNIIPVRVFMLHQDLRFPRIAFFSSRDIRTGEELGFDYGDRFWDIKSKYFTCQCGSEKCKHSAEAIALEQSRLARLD
#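 Quantitative HTS format: methyltransferase activity on a biotin-tagged H3K9 peptide is measured by AlphaScreen, using a rabbit anti-monomethyl-H3K9 antibody with streptavidin donor and anti-IgG acceptor beads. Final levels are 20 nM enzyme, 500 nM peptide, 20 uM SAM; 2 h RT.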
# CtBP-E1A inh: blocks the CtBP interaction with E1A. 0.49% of 340,000 active. activity change, % (no concentration beside the values). AlphaScreen GST-E1A/His-CtBP binding, 1536-well; hits give low values; in the data active = activity change below about -65%; inconclusive = mostly about -30% to -63%
#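 AlphaScreen with 125 nM GST-E1A and 125 nM His-CtBP (5X stocks) in Tris pH 8.0, 300 mM NaCl, BSA, Tween 20, TCEP. Compounds preincubated 2 h at 37 deg C, then glutathione donor/nickel acceptor beads added for 1 h at 37 deg C in dark.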
# A number is an active result; i = inactive; ? = inconclusive; nt = not tested or not shown; [ ] = dose if it differs, or a comment. This is a sample that favours compounds with a hit; in the whole collection about 10% have one here. Unless noted, calls come from the whole dose curve; as a rule, active = well fitted inhibition curve with a large enough effect; inconclusive = small, poorly fitted or top-dose-only effect; inactive = no such curve, though single readings can be large or run the other way.
SMILES,Six1-Eya2 blk,BAZ2B block,JMJD2A Tudor inh,HP1b chromo inh,G9a inh,CtBP-E1A inh
COc1ccc(-c2[nH]c(-c3cc(OC)c4c(c3)OCO4)nc2-c2ccccc2)cc1,?,?,?,?,40µM,?
CCN(CC)c1ccc(C(=O)NCc2ccc3c(c2)CCN3C(=O)c2ccc(F)cc2)cc1,nt,i,i,i,i,nt
Cc1ccc(S(=O)(=O)N(C)Cc2nc(-c3ccccc3)oc2C)cc1,nt,?,i,i,?,nt
CCOc1ccc(Nc2cc(C)nc3nc(C)nn23)cc1,i,i,i,i,89µM,i
Cc1cc(-c2n[nH]c(=S)n2/N=C/c2ccc(C)o2)n[nH]1,i,i,3.2µM,?,7.9µM,i
O=S(=O)(c1ccc2c(c1)OCCO2)C1CCC(O)CC1 (stereo unspecified),nt,i,nt,nt,i[12.7 µM],nt
CCOc1ccc(S(=O)(=O)/N=C(/c2ccccc2)N(C)C)cc1,i,i,i,i,i,i
Cc1cc(C)c2sc(N(CCN(C)C)C(=O)CCS(=O)(=O)c3ccccc3)nc2c1,i,i,?,i,40µM,i
CC1(C)OC(=O)C2=C(C[C@@H](CCc3ccccc3)O[C@H]2CCc2cccc(Cl)c2)O1,i,nt,nt,nt,nt,i
CCCCNC(=O)c1nc(C2CCN(S(=O)(=O)c3ccc(S(C)(=O)=O)cc3)CC2)oc1-c1ccccc1,i,nt,nt,nt,nt,i
COc1ccc(C(=O)NNC(=O)c2ccc(C(C)(C)C)cc2)cc1,i,i,i,i,i,i
C=CCN1CCN(C(c2cc(OC)ccc2OC)c2nnnn2CC2CCCO2)CC1 (stereo unspecified),i,nt,i[11.4 µM],i,12.6µM,i
C[N+]1(CCC(=O)c2ccccc2)CCCCC1,i,i,?,?,2µM,i
NS(=O)(=O)c1ccc(CCNc2ccccc2[N+](=O)[O-])cc1,i,i,i,i,i,i
Clc1ccc2c(N/N=C/c3ccccc3Br)ccnc2c1,i,i,?,i,i,i
Oc1ccc(/C=N/Nc2nccnc2Cl)c(O)c1,-92,14µM,50µM,i,i,-96
Oc1[nH]c(=S)sc1C=C1N=c2ccccc2=N1,i,i,i,i,?,i
O=C(Nc1cccc(C(F)(F)F)c1)Oc1ccc(Cl)c2cccnc12,-70.1,17.8µM,39.8µM,i,i,-96.4
CC(C)(C)[C@H]1COC(=O)[C@@H](Cc2ccc(F)cc2)CC/C=C/C[C@@H](CC(=O)N[C@@H](CO)Cc2ccccc2)C(=O)N1,i,nt,i,i,nt,nt
CCOc1ccccc1N1CC(c2nc3ccccc3n2CCOc2ccccc2OC)CC1=O (stereo unspecified),nt,i,i,i,i,nt
CCN1CCN(Cc2nc3ccc([N+](=O)[O-])cc3c(=O)n2-c2ccc(OC)cc2OC)CC1,i,i,i,i,i,i
COc1cc(-c2ccc(Nc3ccccc3C(=O)O)c(OC)c2)ccc1Nc1ccccc1C(=O)O,i,5.6µM,?,35µM,0.79µM,?
O=C(OCCN1C(=O)CCC1=O)c1ccc(S(=O)(=O)N2CCCCC2)cc1,i,i,i,i,i,i
CCCCNC(=O)c1sc2ncccc2c1-n1cccc1,nt,i,i,i,i,nt
Nn1c(Cc2ccccc2F)n[nH]c1=S,i,i,3.2µM,i,20µM,nt
SMILES,Six1-Eya2 blk,BAZ2B block,JMJD2A Tudor inh,HP1b chromo inh,G9a inh,CtBP-E1A inh
Oc1ccc(Cc2ccccc2)c2cccnc12,-75,nt,79µM,i,nt,-92
O=C(O)c1ccc(C2Nc3ccccc3C(=O)N2Cc2ccccc2)cc1 (stereo unspecified),i,i,i,i,i,i
Cc1[nH]c(=O)[nH]c(=O)c1Sc1ccccc1[N+](=O)[O-],i,i,i,i,56.2µM,i
CCOC(=O)c1c(C)[nH]c(C)c1C(=O)COC(=O)c1cc2ccccc2cc1OC,i,i,?,i,i,i
Cc1ccc(C)c(NC(=O)CCCn2c(C)c3cnn(-c4ccccc4)c(=O)c3c2C)c1,nt,i,i,i,i,nt
O=C(NC1CCCN(Cc2ccc(Cl)cc2)C1)C1CCC1 (stereo unspecified),i,i,i,i,i,i
CN(C(=O)COC(=O)C1CCN(S(=O)(=O)c2c(Cl)cccc2Cl)CC1)c1ccccc1,i,i,i,i,i,i
COc1cc(NC(=O)CN2CCN(c3ccccn3)CC2)cc(OC)c1OC,i,i,i,i,44.7µM,i
CC(=O)Nc1nnc(-c2ccc(Cl)s2)o1,i,i,i,i,14.1µM,i
COCCCNC(=S)Nc1ccc(CC(=O)O)cc1,i,i,i,i,i,i
COc1ccc2[nH]c(=O)c(CN(Cc3nnnn3Cc3ccco3)C3CCCCC3)cc2c1,i,50µM,?,i,40µM,i
Cc1cccc(C(=O)Nc2cc3c(cc2N2CCOCC2)n(C)c(=O)n3C)c1,nt,i,i,i,i,nt
C/C(=N\NC(=O)C1CCCN(S(=O)(=O)c2ccccc2)C1)c1ccncc1 (stereo unspecified),i,i,i,i,i,i
CCOc1ccc(N2C(=O)c3cccnc3C2Nc2ccc(F)cc2)cc1 (stereo unspecified),i,i,i,i,56µM,i
CCN(C(=O)CSc1nnc(NCCOC)s1)c1c(N)n(Cc2ccccc2)c(=O)[nH]c1=O,i,nt,i,i,nt,i
CCOc1ccccc1Nc1cc(C)nc2ccc(C)cc12,i,nt,i,i,nt,i
O=C1[C@@H]2C(Cc3ccc(O)cc3)NC3(C(=O)Nc4ccc(F)cc43)[C@@H]2C(=O)N1c1ccccc1 (stereo partly specified),i,i,79µM,i,79µM,i
Cn1c(N)c(C(=O)CN2CCN(S(=O)(=O)c3ccccc3C#N)CC2)c(=O)n(C)c1=O,i,nt,nt,nt,nt,i
CS/C(=C\[N+](=O)[O-])Nc1ccc(Cl)cc1,i,i,i,i,11µM,i
O=C(CCC(=O)Nc1ccc(F)cc1)N/N=C/c1ccncc1,i,nt,3.5µM,i,i,i
Cc1cc(SCC(=O)Nc2cccc(S(=O)(=O)N3CCOCC3)c2)nc2ccccc12,i,i,i,i,40µM,nt
Cc1cc(NC(=O)CN2C(=O)c3ccccc3S2(=O)=O)no1,i,i,i,i,25µM,i
CCCN1CNc2c(c(=O)[nH]c(=O)n2CCc2ccc(OC)c(OC)c2)C1,nt,nt,i,i,nt,nt
Cc1ccc(-c2cnc(C(O)c3ccc(C)cc3)[nH]2)cc1 (stereo unspecified),i,nt,nt,nt,nt,i
Nc1nc(SCC(=O)c2ccc(Oc3ccccc3)cc2)n[nH]1,i,i,35.5µM,?,?,i
C[C@H](NC(=O)c1nc[nH]c1C(=O)N1CCNCC1)C(=O)OCc1ccccc1,i,56µM,35µM,i,i[2.33 µM],i

# From PubChem BioAssay
